Test results reported in PubChem BioAssay (NCATS).
Inconclusive results are not listed. The source made the active and inactive calls. Calls follow the shape of the dose curve; as a rule, active = well fitted inhibition curve with a large enough effect; inconclusive = small, poorly fitted or top-dose-only effect; inactive = flat fitted curve, though single readings scatter.

Assays:
Assay in all cases: Cytotoxic Profiling of Annotated Libraries Using Quantitative High-Throughput Screening (AID 1296008); also: nearly all actives have a fitted effect of over 60% in size
Conditions in all cases: Five cell lines viability, CellTiter-Glo ATP luminescence, 48-72 h; max response: hits give low values
[1] = system: CRL-7250
Outline: (§1)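 Compounds were pin-transferred onto cells and incubated 48 or 72 hr at 37 degree Celsius, 95% humidity. CellTiter-Glo was added, plates sat 10 min at room temperature, then ATP-coupled luminescence was imaged as the viability read-out.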

[2] = system: HEK293
Outline: as §1

[3] = system: HaCat
Outline: as §1

[4] = system: KB-3-1
Outline: as §1

[5] = system: NIH3T3
Outline: as §1

Measured: max response
% is scaled to controls: 0 for no effect and ±100 for the full control effect.

Cc1ccc(Cl)cc1N(CC(=O)Nc1c(F)cccc1F)S(C)(=O)=O
inactive: [1] -3.38% | [2] -7.88% | [3] -2.84% | [4] 5.59% | [5]

O=C(/C=C/c1ccc(O)cc1)OC[C@@]1(O)C=C[C@@H]2C(C(=O)O)=CO[C@@H](O[C@@H]3O[C@H](CO)[C@@H](O)[C@H](O)[C@H]3O)[C@@H]21
inactive: [1] -3.16% | [2] -5.68% | [3] | [4] | [5] 2.82%

C=C1CCC2(OC1)OC1CC3C4CC=C5CC(O)CC(O[C@@H]6OC[C@H](OC(=O)C(O)C(C)CC)[C@H](O)[C@H]6O[C@@H]6O[C@@H](C)[C@H](O)[C@@H](O)[C@H]6O)C5(C)C4CCC3(C)C1C2C (stereo not given in full)
inactive: [1] -2.78% | [2] -1.63% | [3] -7.88% | [4] | [5]

CC(O)C(=O)/C=C/C=C/C(=O)OC1C=C2COC(=O)C2(O)C2(C)CCCC(C)(C)C12 (stereo not given)
inactive: [1] -6.23% | [2] 3.48% | [3] | [4] 4.29% | [5]

C=C1CC[C@@H]2[C@@](C)(CO[C@@H]3O[C@H](CO)[C@@H](O)[C@H](O)[C@H]3O)[C@H](O)CC[C@@]2(C)[C@@H]1CC/C(C)=C/CO[C@@H]1O[C@H](CO)[C@@H](O)[C@H](O)[C@H]1O
inactive: [1] | [2] -9.45% | [3] | [4] -3.96% | [5] -12.7%

CC(=O)O[C@H]1C[C@@H](O)C(C)(C)C2C[C@@H](OC(C)=O)[C@@]3(C)C4=CCC(C(CO)CC(O)C5OC5(C)C)[C@]4(C)CCC3[C@]21C (stereo not given in full)
inactive: [1] | [2] -1% | [3] | [4] | [5] -1.52%

NC1Nc2ccccc2C1(N)CC1NC(=O)C(Cc2ccccc2)NC(=O)C(Cc2ccccc2)NC1=O (stereo not given)
inactive: [1] -1.59% | [2] -40.7% | [3] | [4] 2.51% | [5] 1.33%

CC(=O)O[C@H]1[C@H](O[C@H]2CC[C@]34C[C@]35CC[C@]3(C)[C@@H]([C@@]6(C)CC[C@@H](C(C)(C)O)O6)[C@@H](O)C[C@@]3(C)[C@@H]5C[C@H](O[C@@H]3O[C@H](CO)[C@@H](O)[C@H](O)[C@H]3O)[C@H]4C2(C)C)OC[C@@H](OC(C)=O)[C@@H]1O
inactive: [1] -0.709% | [2] -4% | [3] | [4] | [5] 1.91%

c1ccc2c(Nc3nnc(-c4ccncc4)s3)cccc2c1
inactive: [1] 3.08% | [2] | [3] -11.3% | [4] 9.81% | [5] -0.252%

COc1cc(/C=C/C(=O)O[C@H]2C[C@@H]3C(C(=O)O)=CO[C@@H](O[C@@H]4O[C@H](CO)[C@@H](O)[C@H](O)[C@H]4O)[C@@H]3[C@H]2C)ccc1O
inactive: [1] | [2] | [3] 3.27% | [4] | [5] 1.34%

CC(=O)[C@@H]1C[C@H](C(C)(C)O[C@@H]2O[C@H](CO)[C@@H](O)[C@H](O)[C@H]2O)CC[C@@]2(CO)OC(=O)C[C@@H]12
inactive: [1] -8.92% | [2] 0.131% | [3] 4.13% | [4] 1.24% | [5]

NC(Cc1c[nH]c2ccc(O)cc12)C(=O)O (stereo not given)
inactive: [1] -7.16% | [2] -8.59% | [3] 0.887% | [4] | [5]

COC(=O)[C@]1(C)CCC[C@@]2(C)[C@@H]3CC[C@@H]4C[C@@]3(CC[C@@H]21)C[C@H]4C(=O)O
inactive: [1] -6.63% | [2] 0.134% | [3] 0.436% | [4] 9.78% | [5]

CCC(C)/C=C(C)/C=C/C1=CC2=C(Cl)C(=O)C(C)(OC(C)=O)C(=O)C2=CN1CCCCC(N)C(=O)O (stereo not given)
inactive: [1] -2.74% | [2] 3.25% | [3] | [4] | [5] 3.52%

COc1cc(-c2ccc(O)cc2)c(OC)c(O)c1C1=CC(=O)OC1CC(=O)O (stereo not given)
inactive: [1] 2.67% | [2] 1.87% | [3] | [4] -5.37% | [5]

CC(C)C1C(OC(=O)/C=C/c2ccccc2)CC2(C)OC2CCC2(C)OC2C1O (stereo not given)
inactive: [1] | [2] -5.07% | [3] | [4] 9.34% | [5] -5.79%

CC(C)CC(=O)OC[C@@]1(O)C[C@@]23CC[C@H]4[C@@](C)(CCC[C@@]4(C)C(=O)O)[C@@H]2CC[C@@H]1C3
inactive: [1] | [2] 1.06% | [3] -4.56% | [4] 4.98% | [5]

CC(C)=CCC[C@](C)(O[C@@H]1O[C@H](CO[C@@H]2O[C@@H](CO)[C@H](O)[C@H]2O[C@@H]2OC[C@@H](O)[C@H](O)[C@H]2O)[C@@H](O)[C@H](O)[C@H]1O)[C@H]1CC[C@]2(C)[C@@H]1[C@H](O)CC1[C@@]3(C)CC[C@H](O[C@@H]4O[C@H](CO)[C@@H](O)[C@H](O)[C@H]4O[C@@H]4O[C@H](CO)[C@@H](O)[C@H](O)[C@H]4O)C(C)(C)C3CC[C@]12C (stereo not given in full)
inactive: [1] 4.19% | [2] -1.64% | [3] | [4] 8.39% | [5] 4.58%
